{"source": "PubChem BioAssay", "key": {"[1]": {"test": "drug combination growth inhibition, ovarian cancer – cell-based, oncology-focused library, rucaparib conditional, profiling panel (AID 1508598;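 active = normalized viability below 100% at a tested concentration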)", "conditions": "patient-derived ovarian cancer cells, CellTiter-Glo viability, 144 h, stronger effect = lower value"}, "[2]": {"test": "viability loss in pontine glioma line – cell-based, SU-DIPG-XVII, MIPE5.0, CellTiter-Glo, qHTS, dose response (AID 1347060);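 as to AC50: cells exposed to compound for 48 hours before viability readout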", "conditions": "CellTiter-Glo ATP luminescence"}, "[3]": {"test": "viability loss in pontine glioma line – cell-based, SU-DIPG-XXV, MIPE5.0, CellTiter-Glo, qHTS, dose response (AID 1347065);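 also: cells exposed to compound for 48 hours before ATP readout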", "conditions": "CellTiter-Glo ATP luminescence"}, "[4]": {"test": "growth inhibition of DIPG cells – cell-based, MIPE5.0 library, qHTS (AID 1347068; cut-off not given, nearly all actives have IC50 up to about 30 µM;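 as to IC50: cells exposed to compound for 48 hours before viability readout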)", "conditions": "SU-DIPG-XXV viability"}, "[5]": {"test": "JHH-DIPG-1 glioma cell viability, MIPE5.0 library, CellTiter-Glo luminescence, qHTS (AID 1347067);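 also: cells exposed to compound for 48 hours before readout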", "conditions": "JHH-DIPG-1 glioma viability, CellTiter-Glo ATP luminescence"}, "[6]": {"test": "P. berghei load reduction in hepatocytes – cell-based, HepG2, luciferase luminescence, HepG2 viability, primary screen (AID 624349; in the data active = parasite load remaining mostly below about 12%, no sharp cut-off; inactive = mostly above about 10%;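 also: 100% = mean of DMSO negative control wells on the same plate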)", "conditions": "P. berghei liver stage in HepG2, luciferase luminescence, concentration not given here; parasite load remaining: stronger effect = lower value; viability: measured here: HepG2 viability without parasites"}, "[7]": {"test": "viability loss with induced miR-34 in A549 – imaging, A549 dox-inducible miR-34, nuclei and caspase counts, primary screen (AID 1347080;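 active = compounds whose cell count with miR-34 switched on is under 0.7 times the count with it off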)", "conditions": "A549 miR-34 inducible, Hoechst nuclei count, 48 h"}, "[8]": {"test": "MELAS cybrid and Rieske KO viability enhancers – cell-based, MELAS cybrids, Rieske KO mouse fibroblasts, CellTiter-Glo, primary screen (AID 1508586;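 active = mean z-score across replicates of 1.96 or higher in either the MELAS or the Rieske mutant cell line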;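 also: z relative to plate mean and SD of compound and empty wells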)", "conditions": "low glucose"}, "[9]": {"conditions": "stronger effect = lower value, cell number ratio, induced over uninduced"}, "[10]": {"conditions": "measured here: relative caspase fold change +Dox/-Dox"}, "[11]": {"conditions": "measured here: total cells with miR-34 induction, stronger effect = lower value"}, "[12]": {"conditions": "measured here: total cells without miR-34 induction"}, "[13]": {"conditions": "MELAS cybrid survival, CellTiter-Glo 48 h, stronger effect = higher value"}, "[14]": {"conditions": "Rieske KO mouse fibroblast survival, CellTiter-Glo 72 h"}}, "note": "Inconclusive results are not listed. The source made the active and inactive calls. Unless noted, the limit is not given here; nearly all actives have AC50 up to about 26 µM.", "data": [{"smiles": "Cc1cnc(-c2ccccc2C(C)C)nc1NCc1ccc(-n2ccnn2)cc1", "values": [{"measurement": "viability", "setting": "[1]; at 0.313 µM, OCI-C5x cells, with rucaparib 10 µM, 100% = cells with rucaparib alone", "result": "126% (inactive)"}, {"measurement": "viability", "setting": "[1]; at 0.313 µM, OCI-C5x cells, without rucaparib", "result": "126% (inactive)"}, {"measurement": "viability", "setting": "[1]; at 0.313 µM, OCI-P5x cells, with rucaparib 20 µM, 100% = cells with rucaparib alone", "result": "96.4% (active)"}, {"measurement": "viability", "setting": "[1]; at 0.313 µM, OCI-P5x cells, without rucaparib", "result": "101% (inactive)"}, {"measurement": "viability", "setting": "[1]; at 1.25 µM, OCI-C5x cells, with rucaparib 10 µM, 100% = cells with rucaparib alone", "result": "127% (inactive)"}, {"measurement": "viability", "setting": "[1]; at 1.25 µM, OCI-C5x cells, without rucaparib", "result": "119% (inactive)"}, {"measurement": "viability", "setting": "[1]; at 1.25 µM, OCI-P5x cells, with rucaparib 20 µM, 100% = cells with rucaparib alone", "result": "104% (inactive)"}, {"measurement": "viability", "setting": "[1]; at 1.25 µM, OCI-P5x cells, without rucaparib", "result": "96.9% (active)"}, {"measurement": "viability", "setting": "[1]; at 5 µM, OCI-C5x cells, with rucaparib 10 µM, 100% = cells with rucaparib alone", "result": "129% (inactive)"}, {"measurement": "viability", "setting": "[1]; at 5 µM, OCI-C5x cells, without rucaparib", "result": "130% (inactive)"}, {"measurement": "viability", "setting": "[1]; at 5 µM, OCI-P5x cells, with rucaparib 20 µM, 100% = cells with rucaparib alone", "result": "94.5% (active)"}, {"measurement": "viability", "setting": "[1]; at 5 µM, OCI-P5x cells, without rucaparib", "result": "97.8% (active)"}]}, {"smiles": "C=CC(=O)N1CC(N2CCN(C(=O)CNc3cc(C4(C)CC4)c(Cl)cc3O)CC2)C1", "values": [{"measurement": "outcome", "setting": "[2]", "result": "inactive"}, {"measurement": "outcome", "setting": "[3]", "result": "inactive"}, {"measurement": "outcome", "setting": "[4]", "result": "inactive"}]}, {"smiles": "Cc1[nH]nc2ncc(C(=O)N3CCC[C@H]3c3ccc(Cl)cc3)cc12", "values": [{"measurement": "outcome", "setting": "[2]", "result": "inactive"}, {"measurement": "outcome", "setting": "[3]", "result": "inactive"}, {"measurement": "outcome", "setting": "[4]", "result": "inactive"}]}, {"smiles": "CCCOc1ccc(CCc2nc3cc(-c4c(C)noc4C)ccc3n2CCN2CCOCC2)cc1", "values": [{"measurement": "outcome", "setting": "[2]", "result": "inactive"}, {"measurement": "AC50", "setting": "[5]", "result": "20.9 µM (active)"}, {"measurement": "outcome", "setting": "[4]", "result": "inactive"}]}, {"smiles": "Cn1ncc(NC(=O)c2nc(-c3c(F)cccc3F)sc2N)c1N1CC[C@@H](N)[C@H](F)CC1", "values": [{"measurement": "outcome", "setting": "[2]", "result": "inactive"}, {"measurement": "outcome", "setting": "[5]", "result": "inactive"}]}, {"smiles": "C=CC(=O)N[C@H]1CN(c2nc(Nc3cn(C)nc3OC)c3ncn(C)c3n2)C[C@@H]1F", "values": [{"measurement": "AC50", "setting": "[2]", "result": "18.6 µM (active)"}, {"measurement": "AC50", "setting": "[3]", "result": "20.9 µM (active)"}, {"measurement": "IC50", "setting": "[4]", "result": "16.6 µM (active)"}]}, {"smiles": "Cn1cc(-c2ccc(F)c(C(F)(F)F)c2)nc1C1CCN(c2ncnc3[nH]ncc23)CC1", "values": [{"measurement": "outcome", "setting": "[2]", "result": "inactive"}, {"measurement": "outcome", "setting": "[3]", "result": "inactive"}, {"measurement": "outcome", "setting": "[4]", "result": "inactive"}]}, {"smiles": "N#Cc1cccc(-c2c[nH]c3ncnc(N4CCOCC4)c23)c1", "values": [{"measurement": "outcome", "setting": "[2]", "result": "inactive"}, {"measurement": "outcome", "setting": "[3]", "result": "inactive"}, {"measurement": "outcome", "setting": "[4]", "result": "inactive"}]}, {"smiles": "O=C(O)CCNc1cc(N2CCc3ccccc3CC2)nc(-c2cccnc2)n1", "values": [{"measurement": "outcome", "setting": "[2]", "result": "inactive"}, {"measurement": "outcome", "setting": "[5]", "result": "inactive"}, {"measurement": "outcome", "setting": "[4]", "result": "inactive"}]}, {"smiles": "COc1ccc(CNc2nc(N(CCO)CCO)nc3c2ncn3C(C)C)cc1", "values": [{"measurement": "parasite load remaining", "setting": "[6]", "result": "40.6% (inactive)"}, {"measurement": "viability", "setting": "[6]", "result": 84, "unit": "%"}, {"measurement": "AC50", "setting": "[2]", "result": "7.42 µM (active)"}, {"measurement": "AC50", "setting": "[3]", "result": "10.5 µM (active)"}, {"measurement": "AC50", "setting": "[5]", "result": "5.25 µM (active)"}, {"measurement": "IC50", "setting": "[4]", "result": "11.8 µM (active)"}]}, {"smiles": "Nc1nccn2c(C3CCC(C(=O)O)CC3)nc(-c3cc4cccc(Cl)c4[nH]3)c12", "note": "(configuration not stated)", "values": [{"measurement": "AC50", "setting": "[2]", "result": "4.17 µM (active)"}, {"measurement": "AC50", "setting": "[3]", "result": "2.63 µM (active)"}, {"measurement": "outcome", "setting": "[4]", "result": "inactive"}]}, {"smiles": "Cc1cc(OCc2nnc(SC3CCCC3)n2-c2cccnc2)ccc1-c1ccc(S(C)(=O)=O)cc1", "values": [{"measurement": "AC50", "setting": "[2]", "result": "8.33 µM (active)"}, {"measurement": "AC50", "setting": "[3]", "result": "8.33 µM (active)"}, {"measurement": "AC50", "setting": "[5]", "result": "2.09 µM (active)"}, {"measurement": "outcome", "setting": "[4]", "result": "inactive"}, {"measurement": "fold change", "setting": "[7]; [9]", "result": "0.88 (inactive)"}, {"measurement": "fold change", "setting": "[7]; [10]", "result": 0.499}, {"measurement": "cell count", "setting": "[7]; [11]", "result": 1100}, {"measurement": "cell count", "setting": "[7]; [12]", "result": 1250}, {"measurement": "z-score", "setting": "[8]; [13]", "result": "0.698 (inactive)"}, {"measurement": "z-score", "setting": "[8]; [14]", "result": -0.0239}]}, {"smiles": "C/C(=C\\c1csc(C)n1)[C@@H]1C[C@@H]2O[C@]2(C)CCC[C@H](C)[C@H](O)[C@@H](C)C(=O)C(C)(C)[C@@H](O)CC(=O)N1", "values": [{"measurement": "AC50", "setting": "[2]", "result": "0.0148 µM (active)"}, {"measurement": "AC50", "setting": "[3]", "result": "0.0118 µM (active)"}, {"measurement": "IC50", "setting": "[4]", "result": "3.32 µM (active)"}]}, {"smiles": "Nc1ncnc2c1C(=O)N(c1ccc(C3CCC(CC(=O)O)CC3)cc1)CCO2", "note": "(configuration not stated)", "values": [{"measurement": "outcome", "setting": "[2]", "result": "inactive"}, {"measurement": "outcome", "setting": "[3]", "result": "inactive"}, {"measurement": "outcome", "setting": "[5]", "result": "inactive"}, {"measurement": "outcome", "setting": "[4]", "result": "inactive"}, {"measurement": "fold change", "setting": "[7]; [9]", "result": "0.873 (inactive)"}, {"measurement": "fold change", "setting": "[7]; [10]", "result": 0.72}, {"measurement": "cell count", "setting": "[7]; [11]", "result": 8200}, {"measurement": "cell count", "setting": "[7]; [12]", "result": 9390}, {"measurement": "z-score", "setting": "[8]; [13]", "result": "-0.311 (inactive)"}, {"measurement": "z-score", "setting": "[8]; [14]", "result": -0.473}]}]}
